Measured values taken from PubChem BioAssay (NCATS).
Results filed as inconclusive are left out. Calls of active or inactive are those of the source. Calls come from the whole dose curve; as a rule, active = well fitted inhibition curve with a large enough effect; inconclusive = small, poorly fitted or top-dose-only effect; inactive = flat fitted curve, though single readings scatter.

Experiments:
Assay in all cases: Cytotoxic Profiling of Annotated Libraries Using Quantitative High-Throughput Screening (AID 1296008); note: nearly all actives have a fitted effect of over 60% in size
Conditions in all cases: Five cell lines viability, CellTiter-Glo ATP luminescence, 48-72 h; max response: stronger effect = lower value
[1] = test system: CRL-7250
Method in brief: (§1)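 Compounds were pin-transferred onto cells and incubated 48 or 72 hr at 37 degree Celsius, 95% humidity. CellTiter-Glo was added, plates sat 10 min at room temperature, then ATP-coupled luminescence was imaged as the viability read-out.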

[2] = test system: HEK293
Method in brief: as §1

[3] = test system: HaCat
Method in brief: as §1

[4] = test system: KB-3-1
Method in brief: as §1

[5] = test system: NIH3T3
Method in brief: as §1

Measured: max response
% is set by controls: 0 for no effect and ±100 for the full control effect.

CC[C@@H]1[C@H]2CCCCN3C(=O)C[C@H]([C@@H]4[C@H]1OC(=O)[C@H]4C)[C@@H]23
inactive: [1] -4.41% | [2] -4.7% | [3] | [4] -6.87% | [5]

C/C(=C\CCC(C)(C)O)CCO[C@@H]1O[C@H](CO[C@@H]2O[C@@H](C)[C@H](O)[C@@H](O)[C@H]2O)[C@@H](O)[C@H](O)[C@H]1O
inactive: [1] | [2] -3.15% | [3] | [4] 4.26% | [5]

CC[C@H](C)[C@H](NC(=O)[C@H](Cc1ccc(O)cc1)NC(=O)[C@@H](N)C(C)C)C(=O)N[C@@H](Cc1cnc[nH]1)C(=O)N1CCC[C@H]1C(=O)N[C@@H](Cc1ccccc1)C(=O)O
inactive: [1] | [2] 0.716% | [3] | [4] | [5]

C/C=C/C=C/C=C/C(=O)OC1C=C2C(O)OC(=O)[C@]2(O)[C@@]2(C)CCCC(C)(C)[C@H]12 (stereo not given in full)
inactive: [1] -0.551% | [2] 4.05% | [3] | [4] 4.24% | [5] 3.08%

C[C@@H](CC[C@@H]1[C@@]2(C)CCCC(C)(C)C2CC[C@@]1(C)O)CC(=O)O (stereo not given in full)
inactive: [1] | [2] -2.2% | [3] | [4] | [5] 0.858%

CC1(C)CCC[C@@]2(C)[C@H]1[C@H](O)C=C(CO)[C@]2(O)CO
inactive: [1] -0.0206% | [2] -0.502% | [3] | [4] 6.19% | [5] -5.75%

COc1cnc(-n2cnc(C)n2)c2[nH]cc(C(=O)C(=O)N3CCN(C(=O)c4ccccc4)CC3)c12
inactive: [1] | [2] -12.9% | [3] | [4] | [5]

CCNC(=O)OC1CCN(c2nncc3cc(OC)c(OC)cc23)CC1
inactive: [1] -1.25% | [2] 2.54% | [3] -16.1% | [4] | [5]

COc1cc(/C=C/CO[C@@H]2O[C@H](CO)[C@@H](O)[C@H](O)[C@H]2O)cc(OC)c1O[C@@H]1O[C@H](CO)[C@@H](O)[C@H](O)[C@H]1O
inactive: [1] -7.94% | [2] -7.31% | [3] | [4] | [5]

CC(O)C(=O)/C=C/C=C/C(=O)OC1C=C2COC(=O)C2(O)C2(C)CCCC(C)(C)C12 (stereo not given)
inactive: [1] -6.23% | [2] 3.48% | [3] | [4] 4.29% | [5]

C[C@@H]1O[C@@H](O[C@H]2[C@H](O)[C@@H](O)[C@H](OC(=O)[C@]34CCC(C)(C)C[C@H]3C3=CCC5[C@@]6(C)CC[C@H](O[C@@H]7O[C@H](C(=O)O)[C@@H](O)[C@H](O)[C@H]7O)C(C)(C)C6CC[C@@]5(C)[C@]3(C)CC4)O[C@@H]2CO)[C@H](O)[C@H](O)[C@H]1O (stereo not given in full)
inactive: [1] | [2] -4.26% | [3] | [4] -0.526% | [5] -1.98%

C[C@@H]1O[C@@H](O[C@H]2[C@@H]3C=CO[C@@H](O[C@@H]4O[C@H](CO)[C@@H](O)[C@H](O)[C@H]4O)[C@@H]3[C@@]3(CO)O[C@@H]23)[C@H](OC(=O)/C=C/c2ccc(O)cc2)[C@H](O)[C@H]1O
inactive: [1] -20.4% | [2] -82.6% | [3] -0.452% | [4] -12.9% | [5]

C[C@@H]1O[C@@H](OC(=O)Cc2ccccc2)[C@H](O)[C@H](O)[C@H]1O
inactive: [1] 2.73% | [2] -2.15% | [3] | [4] 6.7% | [5]

C/C=C(/C)C(=O)OC1C2OC2C2(CO2)C2C3OC(=O)C(C)C3CCC12C (stereo not given)
inactive: [1] -1.71% | [2] | [3] 3.73% | [4] 9.88% | [5] -1.74%

C=C(C(=O)O)C1CC(OC(=O)CC(C)CC)C2(C)CCCC(=C)C2C1 (stereo not given)
inactive: [1] 4.7% | [2] 4.07% | [3] | [4] 2.84% | [5]

O=C(NC1CCN(CC(F)(F)F)CC1)c1ccc(-c2cccc(F)c2)nc1
inactive: [1] | [2] -11% | [3] | [4] -3.14% | [5]

O=C(O)Cn1nnc(-c2ccc(CN(CCCCOc3ccc(CN4CCCC4)cc3)CCc3ccccc3)cc2)n1
inactive: [1] | [2] -0.898% | [3] | [4] 9.81% | [5]

COc1cccc2c1c(O)c(C(=O)N(C)c1ccc(C(F)(F)F)cc1)c(=O)n2C
inactive: [1] -1.12% | [2] 3.79% | [3] | [4] 0.95% | [5] 2.51%

CC(=O)OCC1=CCC2C(C)(C)CCCC2(C)C12CCC(C)(CC(=O)O)O2 (stereo not given)
inactive: [1] -2.76% | [2] -0.588% | [3] | [4] 5.22% | [5]

C=C1C(O)C(O)C2(CC3C(C)=CCC4C(C)(C(=O)O)CCCC34C)OC2C1O (stereo not given)
inactive: [1] -4.59% | [2] 1.46% | [3] | [4] 2.87% | [5]

CC1(C)CC2C(O)C3=C(CC(C)(O)C2C1)C(=O)OC3 (stereo not given)
inactive: [1] | [2] -1.51% | [3] | [4] | [5]

O=C(O)C1(c2ccc(-c3ccc(Cl)c(Cl)c3)c(F)c2)CC1
inactive: [1] 2.78% | [2] -11.7% | [3] | [4] -5.77% | [5]

COc1ccc(/C=C/C(=O)O[C@@H]2[C@@H](OC(C)=O)[C@@H](OC(C)=O)[C@H](O[C@H]3[C@@H]4C=CO[C@@H](O[C@@H]5O[C@H](CO)[C@@H](O)[C@H](O)[C@H]5O)[C@@H]4[C@@]4(CO)O[C@@H]34)O[C@H]2C)cc1
inactive: [1] | [2] -1.95% | [3] 0.723% | [4] 2.76% | [5]

CC(C)(CC(=O)N1CCCC1)NCC(=O)N1C[C@@H](F)C[C@H]1C#N
inactive: [1] -2.43% | [2] -0.937% | [3] -28% | [4] 1.01% | [5]

C/C=C(\C)C(=O)OCC1OC(OCC2OC(OC3(CO)OC(CO)C(O)C3O)C(O)C(O)C2O)C(O)C(O)C1O (stereo not given)
inactive: [1] -0.798% | [2] -3.28% | [3] | [4] | [5]

C/C=C(\C)C(=O)OC[C@H]1O[C@@H](O[C@H]2[C@@H](O[C@H]3O[C@H](COC(=O)/C(C)=C/C)[C@@H](O)[C@H](O)[C@H]3O[C@@H]3O[C@H](CO)[C@@H](O)[C@H](OC(=O)/C(C)=C/C)[C@H]3O)O[C@H](COC(=O)/C(C)=C/C)[C@@H](O)[C@@H]2O)[C@H](O)[C@@H](O)[C@@H]1O
inactive: [1] -2.42% | [2] -5.26% | [3] 2.69% | [4] | [5]

O=C(O)c1cccc(CN2C(=O)/C(=C(\c3ccccc3)c3ccc(Cl)cc3)c3ccccc32)c1
inactive: [1] 3.11% | [2] -10.4% | [3] | [4] 5.03% | [5] -3.22%

COc1cc2c(cc1OC)N1C(=O)C[C@@]34C=CC[N@+]5([O-])CC[C@H]2[C@H](CC3)[C@@]145
inactive: [1] -5.36% | [2] -9.63% | [3] -4.24% | [4] 1.95% | [5]

O=C(/C=C/c1ccc(O)cc1)OCC1OC(O)C(OC2OC(CO)C(O)C(O)C2O)C(O)C1O (stereo not given)
inactive: [1] | [2] -3.95% | [3] | [4] 8.27% | [5] 3.74%

CC1=CCC(O)C2(C)CCC3C(C)C(=O)OC3C12 (stereo not given)
inactive: [1] -3.96% | [2] -18.2% | [3] | [4] -6.48% | [5] -0.383%

Cc1occc1C(=O)n1ccnc1
inactive: [1] -1.62% | [2] 0.475% | [3] 4.32% | [4] 0.152% | [5]

CC(C)/C=C1/NC(=O)C(C(C)C)n2c1nc1c(O)cccc1c2=O (stereo not given)
inactive: [1] | [2] -10.9% | [3] | [4] 3.96% | [5] -2.82%

C[C@H]1[C@H](C)CC[C@]2(C(=O)OC3OC(CO)C(O)C(O)C3O)CC[C@]3(C(=O)O)C(=CCC4[C@@]5(C)CC[C@H](O[C@@H]6O[C@@H](C)[C@H](OC7OC(CO)C(O)C(O)C7O)[C@@H](O)[C@H]6O)C(C)(C)C5CC[C@]43C)[C@H]12 (stereo not given in full)
inactive: [1] -1.78% | [2] 2.35% | [3] | [4] | [5] -8.63%

COC(=O)C1C(O)CCC2CN3CCc4c([nH]c5ccccc45)C3CC21 (stereo not given)
inactive: [1] 2.68% | [2] | [3] -7.68% | [4] 9.41% | [5] -7.25%

CC1=C2C(=O)C=C(CO)C2C2OC(=O)C(CS(=O)(=O)O)C2C(OC(=O)Cc2ccc(O)cc2)C1 (stereo not given)
inactive: [1] | [2] -5.22% | [3] -1.36% | [4] -6.7% | [5]

C=C1C(=O)O[C@@H]2C[C@]3(C)[C@@H](CCC(C)=O)[C@@H]3C[C@H]12
inactive: [1] 4.44% | [2] -12.9% | [3] | [4] 2.7% | [5]

COC(=O)C1=CO[C@@H](O[C@@H]2O[C@H](CO)[C@@H](O)[C@H](O)[C@H]2O)/C(=C\CO)[C@@H]1CC(=O)OCCc1ccc(O)cc1
inactive: [1] 0.106% | [2] 2.34% | [3] | [4] | [5]

Cc1cc(C)c2nc(-c3ccccn3)cc(C(=O)Nc3ccc(S(=O)(=O)Nc4onc(C)c4C)cc3)c2c1
inactive: [1] -3.09% | [2] -20.7% | [3] | [4] 1.46% | [5] 1.48%

CC1=CC(=O)CC(C)(C)C1/C=C/C(C)OC1OC(COC2OCC(O)C(O)C2O)C(O)C(O)C1O (stereo not given)
inactive: [1] 0.665% | [2] -4.28% | [3] -0.25% | [4] 9.19% | [5]
